Consider 40 compounds from PubChem BioAssay (NCATS).

Records with an inconclusive call do not appear. Starred links: 1 amine or outer side, 2 acyl side, 3 side chain; linkers in the order of their positions; H or OH if unused. Positions of bridges follow the written chain, without caps; N, C: chain ends. Bridge positions count the residues as written; N and C are the ends. Non-standard residues stand in square brackets, D forms with d. Square brackets hold non-standard residues; d marks the D form. Residues, ends and D or L forms follow the SMILES beside them. Peptide text beside a SMILES is read from it. * marks the point of attachment. *: point of attachment. Ileψ(thiazoline)Cys = CC[C@H](C)[C@H](N)C1=N[C@H](C(=O)*)CS1; X1 = NC1=N[C@@H](O)C[C@@H]([C@@H](N[*:1])C(=O)[*:2])N1; ΔAla(Z-3-ureido) = NC(=O)N/C=C(\N)C(=O)O; d(aIle) = CC[C@H](C)[C@@H](N)C(=O)O; β3hOrn = NCCC[C@H](N)CC(=O)*; dOrn = NCCC[C@@H](N)C(=O)O; Dap = NC[C@H](N)C(=O)O

The first assay is described as follows: qHTS Assay for Lipid Storage Modulators (AID 1519). As to conditions: Drosophila S3 cells, BODIPY lipid droplet/cell ratio, laser cytometry; measured here: cell count channel max response; cells loaded with oleic acid. Put shortly: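 Cells seeded at 5,000 per well were treated with compounds over a concentration series and loaded with oleic acid (400 uM, as added). Lipid droplet fluorescence (488 nm excitation, 500-530 nm channel) was read by laser-scanning cytometry and normalized to 20 uM Triacsin C.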
For `COc1ccc(CNc2ncncc2-c2ccccc2CN(C)C)c(OC)c1`, the max response is 9.69%.
Regarding `Nc1nc(=S)c2ncn([C@H]3O[C@@H](CO)[C@@H](O)[C@@H]3O)c2[nH]1`, the max response stood at 2.2%.
On to `C#C[C@]1(O)CC[C@@H]2[C@H]3CCC4=CCCC[C@@H]4[C@@H]3CC[C@@]21C`, for which the max response is -7.9%.
Same read-out and setting: the value for `O=C(c1cc(C(F)(F)F)cc(C(F)(F)F)c1)N1CCC[C@@]2(CCN(c3ccccn3)C2)C1` was -3.88%; that for `CC[C@H](C)[C@H](N)C1=N[C@H](C(=O)N[C@@H](CC(C)C)C(=O)N[C@@H](CCC(=O)O)C(=O)N[C@@H](C(=O)N[C@H]2CCCCNC(=O)[C@@H](CC(N)=O)NC(=O)[C@@H](CC(=O)O)NC(=O)[C@@H](Cc3cnc[nH]3)NC(=O)[C@@H](Cc3ccccc3)NC(=O)[C@@H]([C@@H](C)CC)NC(=O)[C@@H](CCCN)NC2=O)[C@@H](C)CC)CS1` ({Ileψ(thiazoline)Cys}-LE[d(aIle)]K[dOrn][d(aIle)][dF][dH][dD][dN]; lactam 4-C) was -6.25%; that for `CC1(C)S[C@@H]2[C@H](NC(=O)[C@@H](N)c3ccc(O)cc3)C(=O)N2[C@H]1C(=O)O` was -7.54%.
With `C[C@H](CCC(=O)O)[C@H]1CC[C@@H]2[C@H]3[C@@H](CC[C@@]21C)[C@]1(C)CC[C@H](O)C[C@@H]1C[C@@H]3O`, the max response is -6.52%.
On the same count and under the same terms, the value for `O=C(O)[C@@H](O)[C@@H](O)[C@@H](O[C@H]1O[C@@H](CO)[C@@H](O)[C@@H](O)[C@@H]1O)[C@@H](O)CO` was 12.1%.
Turning to `O=C(N[C@@H](CO)[C@@H](O)c1ccc([N+](=O)[O-])cc1)C(Cl)Cl`, the max response amounted to 11.1%.
Turning to `CN1CCC2(CC1)CCN(C(=O)c1ccncc1)CC2`, the max response stood at 10.6%.
Still for that read-out and setting: the value for `CN(C)CCO[C@@H](c1ccc(Cl)cc1)c1ccccn1` was -21.7%; that for `O=C(O)COCCN1CCN([C@@H](c2ccccc2)c2ccc(Cl)cc2)CC1` was -9.07%; that for `CC(=O)O[C@H]1C[C@H]2CC[C@@H]3[C@@H](CC[C@]4(C)[C@H](OC(C)=O)[C@H]([N+]5(C)CCCCC5)C[C@@H]34)[C@]2(C)C[C@H]1[N+]1(C)CCCCC1` was 0.133%.
In the case of `CCN(CC)CCOC(=O)[C@@H](Cc1cccc2ccccc12)C[C@@H]1CCCO1`, the max response is -1.15%.
Turning to `Clc1ccc([C@H](Cn2ccnc2)OCc2c(Cl)cccc2Cl)c(Cl)c1`, the max response was -18.9%.
Same read-out and setting: the value for `C[C@@H](CNC1CCCCC1)OC(=O)c1ccccc1` was -16.8%; that for `CC[C@H](CO)NCCN[C@@H](CC)CO` was 4.79%; that for `CC[N+]1(C)[C@@H]2CC[C@H]1CC(OC(=O)[C@H]1CC[C@@](C(=O)OC3C[C@H]4CC[C@@H](C3)[N+]4(C)CC)(c3ccccc3)c3ccccc31)C2` (stereo not given in full) was -11.7%.
For the compound `C[C@@]12C=CC(=O)C=C1CC[C@H]1[C@H]3CC[C@](O)(C(=O)CO)[C@]3(C)CC(=O)[C@@H]12`, the max response is 0.532%.
Turning to `CO[C@@H]1C=CO[C@]2(C)Oc3c(C)c(O)c4c(O)c(c(C=NN5CCN(C)CC5)c(O)c4c3C2=O)NC(=O)C(C)=CC=C[C@H](C)[C@H](O)[C@H](C)[C@H](O)[C@H](C)[C@H](OC(C)=O)[C@H]1C`, the max response was -4.36%.

The same assay, now with this note: Drosophila S3 cells, BODIPY lipid droplet/cell ratio, laser cytometry; measured here: lipid channel max response; cells loaded with oleic acid.
Turning to `CC[C@]1(c2ccccc2)NC(=O)N(C)C1=O`, the max response was found to be 11.3%.
As for `CN1CCO[C@H](c2ccccc2)c2ccccc2C1`, the max response is -11.4%.
Same read-out and setting: the value for `C[C@H](CCC(=O)O)[C@H]1CC[C@@H]2[C@@H]3[C@@H](O)C[C@H]4C[C@@H](O)CC[C@@]4(C)[C@H]3CC[C@@]21C` was -0.386%.
`C=CCO[C@@H](Cn1ccnc1)c1ccc(Cl)cc1Cl`: the max response is -7.51%.
On the same count and under the same terms, the value for `CN(C/C=C\c1ccccc1)Cc1cccc2ccccc12` was -23.6%; that for `CC(C)(CO)[C@H](O)C(=O)NCCC(=O)O` was 6.98%.
For `C[N+]1(C)CC[C@@H](OC(=O)[C@@](O)(c2ccccc2)C2CCCC2)C1`, the max response was -10.3%.
In the case of `CCN(CCCCOC(=O)c1ccc(OC)c(OC)c1)[C@@H](C)Cc1ccc(OC)cc1`, the max response was -6.28%.
`O=C(O)c1cc2ccccc2c(Cc2cc3ccccc3c(C(=O)O)c2O)c1O` (tested in a mixture with another compound): the max response is -4.55%.
Still for that read-out and setting: the value for `C[C@H](NCCC(c1ccccc1)c1ccccc1)c1ccccc1` was -22.3%.
The same measure, in the same setting: the value for `CCC(=O)OCC(=O)[C@@]1(OC(=O)CC)[C@H](C)C[C@@H]2[C@@H]3[C@H]([C@@H](O)C[C@@]21C)[C@]1(C)C=CC(=O)C=C1C[C@@H]3Cl` was -12.3%; that for `C[C@H](C(=O)O)c1cccc(Oc2ccccc2)c1` was -2.59%; that for `NCCC[C@H](N)CC(=O)N[C@H]1CNC(=O)[C@@H]([C@@H]2C[C@H](O)N=C(N)N2)NC(=O)/C(=C/NC(N)=O)NC(=O)[C@@H](CO)NC(=O)[C@@H](CO)NC1=O` (β3hOrn-[Dap][dS][dS][ΔAla(Z-3-ureido)][X1]; lactam 1-C) was -7.39%.
On to `CC1(C)[C@@H](OC(=O)CCC(=O)O)CC[C@@]2(C)[C@H]1CC[C@@]1(C)[C@H]2C(=O)C=C2[C@H]3C[C@](C)(C(=O)O)CC[C@]3(C)CC[C@@]21C`, for which the max response was -2.85%.
As to `CCOC(=O)O[C@@H](C)OC(=O)[C@@H]1N2C(=O)[C@@H](NC(=O)[C@@H](N)c3ccccc3)[C@H]2SC1(C)C`, the max response was found to be 0.724%.
Still for that read-out and setting: the value for `C#C[C@@]1(OC(C)=O)CC[C@@H]2[C@@H]3CCC4=C[C@@H](OC(C)=O)CC[C@H]4[C@H]3CC[C@]21C` was -9.18%; that for `CC#C[C@@]1(O)CC[C@H]2[C@@H]3CCC4=CC(=O)CCC4=C3[C@H](c3ccc(N(C)C)cc3)C[C@]21C` was -5.96%; that for `Cc1ccsc1/C=C\C1=NCCCN1C` was -10.2%.
Consider `Cc1cccc(CN2CCN([C@@H](c3ccccc3)c3ccc(Cl)cc3)CC2)c1`, for which the max response was -24.7%.
Same read-out and setting: the value for `C[C@@H]1[C@H]2CC[C@@H]3[C@@H]4CC=C5C[C@@H](N(C)C)CC[C@]5(C)[C@@H]4CC[C@@]32CN1C` was -8.59%; that for `COc1ccc(CNc2ncncc2-c2ccccc2CN(C)C)c(OC)c1` was 19.6%.
Turning to `Nc1nc(=S)c2ncn([C@H]3O[C@@H](CO)[C@@H](O)[C@@H]3O)c2[nH]1`, the max response was -3.95%.
As to `C#C[C@]1(O)CC[C@@H]2[C@H]3CCC4=CCCC[C@@H]4[C@@H]3CC[C@@]21C`, the max response is -10.1%.
For `O=C(c1cc(C(F)(F)F)cc(C(F)(F)F)c1)N1CCC[C@@]2(CCN(c3ccccn3)C2)C1`, the max response was -16.6%.
Turning to `CC[C@H](C)[C@H](N)C1=N[C@H](C(=O)N[C@@H](CC(C)C)C(=O)N[C@@H](CCC(=O)O)C(=O)N[C@@H](C(=O)N[C@H]2CCCCNC(=O)[C@@H](CC(N)=O)NC(=O)[C@@H](CC(=O)O)NC(=O)[C@@H](Cc3cnc[nH]3)NC(=O)[C@@H](Cc3ccccc3)NC(=O)[C@@H]([C@@H](C)CC)NC(=O)[C@@H](CCCN)NC2=O)[C@@H](C)CC)CS1` ({Ileψ(thiazoline)Cys}-LE[d(aIle)]K[dOrn][d(aIle)][dF][dH][dD][dN]; lactam 4-C), the max response was -6.65%.
Regarding `CC1(C)S[C@@H]2[C@H](NC(=O)[C@@H](N)c3ccc(O)cc3)C(=O)N2[C@H]1C(=O)O`, the max response is -10.4%.
Same read-out and setting: the value for `C[C@H](CCC(=O)O)[C@H]1CC[C@@H]2[C@H]3[C@@H](CC[C@@]21C)[C@]1(C)CC[C@H](O)C[C@@H]1C[C@@H]3O` was -4.97%; that for `O=C(O)[C@@H](O)[C@@H](O)[C@@H](O[C@H]1O[C@@H](CO)[C@@H](O)[C@@H](O)[C@@H]1O)[C@@H](O)CO` was 10.3%.
Regarding `O=C(N[C@@H](CO)[C@@H](O)c1ccc([N+](=O)[O-])cc1)C(Cl)Cl`, the max response came out at 8.81%.
On the same count and under the same terms, the value for `CN1CCC2(CC1)CCN(C(=O)c1ccncc1)CC2` was 6.89%; that for `CN(C)CCO[C@@H](c1ccc(Cl)cc1)c1ccccn1` was -26%; that for `O=C(O)COCCN1CCN([C@@H](c2ccccc2)c2ccc(Cl)cc2)CC1` was -7.35%.
Regarding `CC(=O)O[C@H]1C[C@H]2CC[C@@H]3[C@@H](CC[C@]4(C)[C@H](OC(C)=O)[C@H]([N+]5(C)CCCCC5)C[C@@H]34)[C@]2(C)C[C@H]1[N+]1(C)CCCCC1`, the max response is -5.07%.
As to `CCN(CC)CCOC(=O)[C@@H](Cc1cccc2ccccc12)C[C@@H]1CCCO1`, the max response was -7.84%.
For `Clc1ccc([C@H](Cn2ccnc2)OCc2c(Cl)cccc2Cl)c(Cl)c1`, the max response was -21.7%.
For the compound `C[C@@H](CNC1CCCCC1)OC(=O)c1ccccc1`, the max response was -19.5%.
Still for that read-out and setting: the value for `CC[C@H](CO)NCCN[C@@H](CC)CO` was 4.52%; that for `CC[N+]1(C)[C@@H]2CC[C@H]1CC(OC(=O)[C@H]1CC[C@@](C(=O)OC3C[C@H]4CC[C@@H](C3)[N+]4(C)CC)(c3ccccc3)c3ccccc31)C2` (stereo not given in full) was -14.8%.
Take `C[C@@]12C=CC(=O)C=C1CC[C@H]1[C@H]3CC[C@](O)(C(=O)CO)[C@]3(C)CC(=O)[C@@H]12`: the max response came out at 0.96%.
With `CO[C@@H]1C=CO[C@]2(C)Oc3c(C)c(O)c4c(O)c(c(C=NN5CCN(C)CC5)c(O)c4c3C2=O)NC(=O)C(C)=CC=C[C@H](C)[C@H](O)[C@H](C)[C@H](O)[C@H](C)[C@H](OC(C)=O)[C@H]1C`, the max response is -4.23%.
